# PubChem BioAssay
# Calls of active or inactive are those of the source. Unless noted, the rule behind the calls is not given here.
# Experiments:
# [1] = resazurin metabolic signal in HepG2 cells – cell-based, resazurin fluorescence, 24 h, PK04 Diversity Set, profiling panel (AID 1172); conditions: HepG2 viability, higher = more signal; note: test concentration not given here
# [2] = budding yeast growth changes without added modifier – OD600, strain BY4716, 24 h, basal condition, primary screen (AID 1173); conditions: S. cerevisiae BY4716 growth, OD600, 24 h; higher = more signal, called active from +8 up or from −8 down
# [3] = viability profiling in MM1S myeloma cells – cell-based, resazurin fluorescence, basal, 24 h, PK04 Diversity Set, profiling panel (AID 1174); conditions: higher = more signal, called active from +8 up or from −8 down;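 note: MM1S multiple myeloma cell line; test concentration not given here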
# [4] = target: Dihydroorotate dehydrogenase (quinone), mitochondrial (Plasmodium falciparum (isolate 3D7)) (UniProt Q08210); assay: inhibition of P. falciparum DHODH – biochemical, C-terminal His tag, absorbance 600 nm, primary screen (AID 1175); conditions: PfDHODH enzyme, DCIP absorbance 600 nm; higher = more signal, called active from +8 up or from −8 down;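 note: recombinant parasite enzyme with a five histidine tag at its C terminus; test concentration not given here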
# [5] = inhibition of PAO1 biofilm formation – strain PAO1, LB-PBS medium, absorbance 600 nm, primary screen (AID 1176); note: test concentration not given here; conditions: P. aeruginosa PAO1 growth/biofilm, A600, 12 h; higher = more signal
# [6] = growth modulation of vineyard yeast isolate – strain RM11-1a, OD600, basal, 24 h, primary screen (AID 1177);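 note: cultures grown under basal conditions with no added stressor; test concentration not given here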; conditions: S. cerevisiae RM11-1a growth, OD600, 24 h; higher = more signal, called active from +8 up or from −8 down
# [7] = growth of efflux-deficient E. coli DRC39 – strain DRC39, OD650, 24 h, E. coli filamentation inducers, primary screen (AID 1178);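 note: growth measured as culture turbidity by optical density at 650 nm; test concentration not given here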; conditions: E. coli DRC39 acrAB, higher = more signal, called active from +8 up or from −8 down
# [8] = growth of efflux-deficient E. coli DRC39 – strain DRC39, OD650, 48 h, E. coli filamentation inducers, primary screen (AID 1179);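 note: screen aims at cell division blockers that make cells filament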; conditions: E. coli DRC39 delta-acrAB growth, higher = more signal, called active from +8 up or from −8 down
# [9] = viability profiling in RPMI8226 myeloma cells – cell-based, resazurin fluorescence, basal, 24 h, PK04 Diversity Set, profiling panel (AID 1180); conditions: higher = more signal;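 note: RPMI8826 multiple myeloma cell line at 5000 cells per well; test concentration not given here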
# [10] = target: E3 ubiquitin-protein ligase XIAP (Homo sapiens) (UniProt P98170); assay: small molecules binding XIAP protein – biophysical, small-molecule microarray, fluorescence 635 nm, primary screen (AID 1181); conditions: higher = more signal;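 note: score merges 667 nm emission and signal to noise over triplicate slides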
# Chain of E3 ubiquitin-protein ligase XIAP (Homo sapiens) (P98170 whole entry, looked up): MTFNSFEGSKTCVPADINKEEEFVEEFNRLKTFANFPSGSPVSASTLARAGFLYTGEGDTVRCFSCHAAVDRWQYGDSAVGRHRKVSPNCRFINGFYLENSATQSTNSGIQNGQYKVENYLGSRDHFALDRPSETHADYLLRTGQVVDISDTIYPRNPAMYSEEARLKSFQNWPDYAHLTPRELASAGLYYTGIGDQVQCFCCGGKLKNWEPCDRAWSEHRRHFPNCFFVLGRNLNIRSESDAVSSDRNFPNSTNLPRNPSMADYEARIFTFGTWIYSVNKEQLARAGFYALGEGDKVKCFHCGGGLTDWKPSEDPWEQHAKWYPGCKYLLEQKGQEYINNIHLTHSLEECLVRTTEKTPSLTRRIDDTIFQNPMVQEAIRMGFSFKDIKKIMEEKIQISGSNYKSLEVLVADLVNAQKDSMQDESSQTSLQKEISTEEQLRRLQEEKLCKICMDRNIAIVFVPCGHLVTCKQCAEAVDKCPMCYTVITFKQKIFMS
# Chain of Dihydroorotate dehydrogenase (quinone), mitochondrial (Plasmodium falciparum (isolate 3D7)) (Q08210 whole entry, looked up): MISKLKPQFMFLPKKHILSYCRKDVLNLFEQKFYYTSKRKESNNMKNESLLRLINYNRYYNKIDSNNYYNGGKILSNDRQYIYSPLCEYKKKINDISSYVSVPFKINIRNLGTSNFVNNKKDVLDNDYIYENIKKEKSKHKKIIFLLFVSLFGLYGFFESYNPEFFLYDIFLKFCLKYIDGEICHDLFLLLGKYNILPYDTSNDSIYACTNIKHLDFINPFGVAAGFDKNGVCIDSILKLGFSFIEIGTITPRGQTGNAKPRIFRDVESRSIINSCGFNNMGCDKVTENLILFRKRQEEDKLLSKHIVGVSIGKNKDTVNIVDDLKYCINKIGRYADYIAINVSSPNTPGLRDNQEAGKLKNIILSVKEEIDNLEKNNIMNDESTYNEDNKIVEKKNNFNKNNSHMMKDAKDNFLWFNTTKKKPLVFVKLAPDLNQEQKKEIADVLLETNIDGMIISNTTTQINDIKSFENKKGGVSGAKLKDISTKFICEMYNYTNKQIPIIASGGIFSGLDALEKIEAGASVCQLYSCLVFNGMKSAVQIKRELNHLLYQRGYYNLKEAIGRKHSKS
Structure (SMILES),z-score [1],z-score [2],z-score [3],composite z-score [4],z-score [5],z-score [6],z-score [7],z-score [8],z-score [9],composite z-score [10]
C=C(C(=O)CC[C@H](OC(C)=O)c1ccccc1OCCO)C(C)C,-1.64,-18.4 (active),-1 (inactive),-9.12 (active),-0.493 (inactive),-22.2 (active),-0.587 (inactive),-0.573 (inactive),-1.62,0.42
CCOC(=O)C[C@H]1[C@H](OC(=O)c2ccc(C(=O)c3ccccc3)cc2)[C@@H](NC(=O)c2ccccc2)c2cc(OCCCO)ccc2N1C(=O)c1ccccc1,-0.529,0.783 (inactive),-0.224 (inactive),-0.206 (inactive),0.137 (inactive),0.144 (inactive),0.158 (inactive),0.293 (inactive),0.247,-0.0152
COC(=O)[C@@]1(Cc2ccc(OC)cc2)[C@H]2c3cc(C(=O)N4CCCC4)n(Cc4nc5ccccc5[nH]4)c3C[C@H]2CN1C(=O)c1ccccc1,0.0719,1.36 (inactive),-1.79 (inactive),0.98 (inactive),-0.222 (inactive),0.736 (inactive),-0.0181 (inactive),-0.104 (inactive),-1.2,0.62
COC(=O)[C@]1(Cc2ccccc2)N=C(c2ccc(OCCCO)cc2)O[C@@H]1c1ccccc1N=[N+]=[N-],-2.66,-1.45 (inactive),-4.47 (inactive),1.16 (inactive),1.69 (inactive),0.285 (inactive),0.2 (inactive),-1.19 (inactive),-7.02,0.336
O=C1NC(=O)C2C1C=CC(C(O)c1ccc(I)cc1)N2Nc1ccccn1 (stereo not given),-1.45,-0.27 (inactive),-0.766 (inactive),0.309 (inactive),1.48 (inactive),0.275 (inactive),-0.062 (inactive),-0.495 (inactive),-1.01,0.189
COC(=O)C(CC#Cc1ccc2c(c1)[C@]1(C(=O)N2)[C@H](c2ccccc2OCCO)N2[C@H](c3ccccc3)[C@H](c3ccccc3)OC(=O)[C@H]2[C@@H]1C(N)=O)C(=O)OC,-1.55,0.858 (inactive),-9.28 (active),-2.77 (inactive),1.18 (inactive),1.77 (inactive),-0.0371 (inactive),-0.156 (inactive),-7.42,0.0223
C=CC[C@]1(C(N)=O)COC(c2ccc(OCCCO)cc2)=N1,1.4,0.412 (inactive),-0.801 (inactive),0.94 (inactive),-0.814 (inactive),0.75 (inactive),1.12 (inactive),1.83 (inactive),0.679,-0.095
CCN(CC)c1ccc(N2CC=CC34O[C@@H]5C=CCOC(=O)[C@@H]5[C@H]3C(=O)N(CCCCCCO)[C@@H]4C2=O)cc1 (stereo not given in full),1.35,-0.532 (inactive),1.27 (inactive),0.466 (inactive),-0.152 (inactive),-0.5 (inactive),0.918 (inactive),0.701 (inactive),1.45,0.212
O=C(CS)NCCCCCNC(=O)[C@@H]1C[C@@H]2C(=O)NCC(=O)N2[C@@H]1c1cccc(OCCO)c1,-0.28,-1.01 (inactive),0.648 (inactive),-0.61 (inactive),0.752 (inactive),-2.63 (inactive),1.95 (inactive),2.01 (inactive),0.847,-0.103
CC1CC/C=C\[C@H]2OC34C=CCN(c5ccc6ccccc6c5)C(=O)[C@H]3N(CCO)C(=O)[C@@H]4C2C(=O)O1 (stereo not given in full),-0.854,-0.635 (inactive),-1.03 (inactive),-0.509 (inactive),0.826 (inactive),-0.471 (inactive),-0.726 (inactive),-0.867 (inactive),0.0886,0.0728
CN1CCC(CCCO)=CC1c1cccs1 (stereo not given),-0.34,-0.158 (inactive),-0.838 (inactive),-0.404 (inactive),-0.377 (inactive),-0.842 (inactive),0.212 (inactive),0.0999 (inactive),-0.707,-0.319
C[N+](C)(C)CCCCCCNC(=O)[C@H]1C[C@H]2C(=O)N[C@@H](Cc3ccccc3)C(=O)N2[C@H]1c1cccc(OCCO)c1,0.384,0.0938 (inactive),0.313 (inactive),-1.22 (inactive),0.255 (inactive),0.548 (inactive),0.395 (inactive),0.551 (inactive),0.23,-0.144
CCOC(=O)C1=C[C@@H](C(C)C)N(S(=O)(=O)c2ccc(C)cc2)[C@H]1c1ccccc1F,-0.298,0.81 (inactive),-0.328 (inactive),-0.471 (inactive),0.133 (inactive),0.411 (inactive),-0.77 (inactive),0.0503 (inactive),-0.807,-0.139
COCCOC(=O)N1C(=O)[C@@]2(c3ccccc31)[C@H](c1ccc(OCCO)cc1)N1[C@H](c3ccccc3)[C@H](c3ccccc3)OC(=O)[C@H]1[C@@H]2C(=O)N1CCc2cc(OC)c(OC)cc2C1,-0.14,1.57 (inactive),0.102 (inactive),-2.08 (inactive),1.79 (inactive),2.94 (inactive),0.43 (inactive),0.736 (inactive),0.994,-0.153
Cc1ccc(/C=C/C=O)cc1,-0.466,-1.75 (inactive),-0.509 (inactive),-0.962 (inactive),-0.64 (inactive),0.213 (inactive),0.562 (inactive),0.386 (inactive),0.812,-0.214
C=CCN1C(=O)[C@]2(O[C@H](CCO)[C@@H]([Si](C)(C)c3ccc(OC)cc3)[C@@H]2C)c2cc(N(C=O)c3ccccc3)ccc21,-6,1.14 (inactive),-8.61 (active),0.637 (inactive),0.0245 (inactive),3.98 (inactive),1.72 (inactive),0.905 (inactive),-6.23,-0.0189
O=C1[C@@]23C=C(Br)[C@H](C[C@@H]2COC3)[C@]12CO2,-0.845,-10.2 (active),-0.874 (inactive),-1.91 (inactive),0.732 (inactive),-0.384 (inactive),-0.0135 (inactive),-0.0637 (inactive),-0.741,-0.105
NCCCCCCNC(=O)[C@H]1C[C@H]2C(=O)N[C@@H](Cc3ccccc3)C(=O)N2[C@H]1c1cccc(OCCO)c1,-2.77,-0.669 (inactive),1.51 (inactive),1.18 (inactive),-0.627 (inactive),0.262 (inactive),0.968 (inactive),0.846 (inactive),1.06,0.081
CCOC(=O)C[C@H]1[C@H](OC(=O)c2ccc(-c3ccccc3)cc2)[C@@H](NC(=O)c2ccccc2)c2cc(OCCCO)ccc2N1C(=O)c1ccc2ccccc2n1,-0.471,0.171 (inactive),-0.397 (inactive),-0.12 (inactive),-0.17 (inactive),-0.888 (inactive),0.27 (inactive),0.256 (inactive),-0.258,0.132
COC(=O)c1c(CC[C@@H](CO)NC(=O)N[C@H](Cc2ccccc2)Cn2cc(-c3ccccn3)nn2)oc(C(C)=O)c1C(=O)OC,-1.62,-0.295 (inactive),-1.13 (inactive),0.0502 (inactive),-0.0149 (inactive),-0.559 (inactive),-0.347 (inactive),-0.793 (inactive),-0.857,-0.135
CCCCN1CC=CC23O[C@@H]4C=CCOC(=O)[C@@H]4[C@H]2C(=O)N(CCCCCCO)[C@@H]3C1=O (stereo not given in full),-0.556,0.0518 (inactive),0.0626 (inactive),-0.838 (inactive),-0.112 (inactive),-0.55 (inactive),0.272 (inactive),0.25 (inactive),-0.386,0.245
C=C(CCCC)/C(=C/C[C@@H](OC(C)=O)c1ccccc1OCCO)c1cc(C(=O)OC)ccc1OC,0.937,-0.746 (inactive),-0.909 (inactive),-0.04 (inactive),0.367 (inactive),0.724 (inactive),1.5 (inactive),1.04 (inactive),0.627,-0.02
CS(=O)(=O)CCOC(=O)C1=CC(CCCO)=CC(c2ccc(CN3CCCC3)cc2)N(Cc2cccc(OC(F)(F)F)c2)C=C1C(=O)OCCS(C)(=O)=O (stereo not given),-0.207,-3.9 (inactive),-0.527 (inactive),-1.03 (inactive),1.24 (inactive),1.01 (inactive),0.669 (inactive),0.399 (inactive),0.0703,-0.24
COc1ccc(CCNC(=O)[C@@]2(C)c3ccccc3C(=O)N(c3ccc(C)cn3)[C@H]2c2ccc(CO)cc2)cc1,0.437,-0.673 (inactive),0.978 (inactive),-0.907 (inactive),-0.301 (inactive),0.0798 (inactive),0.0083 (inactive),0.737 (inactive),0.933,-0.0838
